# Measurements from PubChem BioAssay (NCATS).
# Where “and” joins values, the source holds several entries; their conditions need not be identical. Equal entries are not always repeated. Records with an inconclusive call do not appear. Entries that show only a call come without a potency. Calls of active or inactive are those of the source. Unless noted, calls come from the whole dose curve; as a rule, active = well fitted curve in the direction sought with a large enough effect; inconclusive = small, poorly fitted or top-dose-only effect, or another doubt; inactive = no such curve, though single readings can be large; an effect the other way counts as inactive or inconclusive.
# How the values were obtained:
# [1] = target: Glucocorticoid receptor (Homo sapiens) (UniProt P04150); assay: qHTS assay for small molecule agonists of glucocorticoid receptor signaling (AID 588532; active = well fitted curve in the direction sought with a large enough effect in the signal ratio, with a control signal flat; the % refers to the signal ratio); settings: HeLa MMTV-bla, beta-lactamase ratio, agonist, 18 h; activation: stronger effect = higher value, percent of dexamethasone control, DMSO zero
# Method in brief: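 MMTV-bla HeLa, beta-lactamase reporter; medium with 1% charcoal/dextran-stripped FBS; cpds up to 92 uM, 18 h, 37 C; CCF4 readout 460/530 nm; Hill fit → EC50, efficacy vs 0.1 uM dexamethasone = 100%.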
# [2] = target: Glucocorticoid receptor (Homo sapiens) (UniProt P04150); assay: qHTS assay for small molecule antagonists of glucocorticoid receptor signaling (AID 588533; active = well fitted inhibition curve with a large enough effect in the signal ratio, with a control signal flat, not every such curve was filed as active; the % refers to the signal ratio;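 note: cells stimulated with 2 nM dexamethasone as agonist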)
# Method in brief: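 Antagonist-mode qHTS: compound titrations added to GRE-bla HeLa cells, then dexamethasone 2 nM final; 18 h, 37 C. CCF4 FRET fluorescence normalized to dexamethasone and DMSO; IC50 from Hill fit.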
# [3] = target: Thyroid hormone receptor beta (Homo sapiens) (UniProt P10828); assay: qHTS assay for small molecule agonists of thyroid hormone receptor beta signaling (AID 588545; calls by dose curve)
# Method in brief: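 Cells (2500/well) were seeded, incubated 4 hrs at 37 C, dosed with a compound series, incubated 18 hrs, loaded with CCF4 dye for 2 hrs at RT, then read for fluorescence. Data were scaled between DMSO (0%) and 10 nM T3 (100%).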
# [4] = target: Luciferin 4-monooxygenase (Photinus pyralis) (UniProt P08659); assay: Biochemical firefly luciferase enzyme assay for NPC (AID 624030);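 note: purified P. pyralis luciferase at 10 nM with luciferin and ATP substrate; series mostly up to about 59 µM; nearly all actives have a fitted effect of over 70% in size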
# Method in brief: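 Counter-screen for direct inhibition of the luciferase enzyme by approved-drug library compounds, run at 10 nM enzyme in 50 mM Tris acetate (final). Luminescence was read within 5 min of enzyme-buffer addition and normalized to PTC124 versus DMSO (0%).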
# [5] = S16 Schwann cell viability assay (CellTiter-Glo assay) (AID 624031);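 note: cellular ATP luminescence as a viability measure; series mostly up to about 58 µM; nearly all actives have a fitted effect of over 70% in size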
# Method in brief: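 CellTiter-Glo ATP luminescence counter-screen in untransfected S16 rat Schwann cells, 24h compound exposure at 37 degree Celsius after overnight seeding (500-750 cells/well); response scaled between cell-free wells and DMSO (0% activity), curves classed by r2 and magnitude.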
# [6] = S16 Schwann cell PMP22 intronic element beta-lactamase assay (AID 624044; calls by dose curve; note: nearly all actives have a fitted effect of over 15% in size)
# Method in brief: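 Beta-lactamase reporter under a PMP22 intronic regulatory element in stable S16 rat Schwann cells; 24 h compound exposure. 460 nm blue signal normalized between DMSO (0%) and potassium clavulanate, with 535 nm FRET tracking viability; curves classed by r2 and response.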
# [7] = target: Voltage-gated inwardly rectifying potassium channel KCNH2 (Homo sapiens) (UniProt Q12809); assay: qHTS Assay for Small Molecule Inhibitors of the Human hERG Channel Activity (AID 588834);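 note: lower thallium flux fluorescence means stronger hERG block; nearly all actives have a fitted effect of over 50% in size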; note: potency is the fitted concentration of half-maximal effect
# Method in brief: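 Thallium-flux (FluxOR) read-out on FDSS: fluorescence read 10 s before and 2 min after stimulation buffer. hERG-BacMam-transduced U2OS cells, compound exposure about 10 min. AC50 by standard Hill equation.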
# [8] = qHTS assay for small molecule agonists of retinoid X receptor alpha signaling (AID 588544; calls by dose curve); settings: HEK293T RXRa-UAS-bla, beta-lactamase reporter, 18 h; 530 nm emission
# [9] = target: Retinoic acid receptor RXR-alpha (Homo sapiens) (UniProt P19793); assay: as above
# [10] = qHTS assay for small molecule antagonists of retinoid X receptor alpha signaling (AID 588546; active = well fitted inhibition curve with a large enough effect in the signal ratio, with a control signal flat, not every such curve was filed as active; the % refers to the signal ratio;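 note: cells stimulated with 9-cis-retinoic acid as agonist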); settings: HEK293T RXRa-UAS-bla, beta-lactamase ratio, antagonist mode; measured here: W530 green channel, cytotoxicity proxy
# Method in brief: (§1)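 Beta-lactamase reporter inhibition, read as CCF4 fluorescence ratio (ex 405, em 460/530 nm) after 2 h at RT. HEK293T UAS-bla cells, 2500/well, were stimulated with 9-cis-RA at 500 or 100 nM final alongside test compound for 18 h at 37 C.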
# [11] = target: Retinoic acid receptor RXR-alpha (Homo sapiens) (UniProt P19793); assay: as above; settings: HEK293T RXRa-UAS-bla, beta-lactamase ratio, antagonist mode
# Method in brief: as §1
# [12] = S16 Schwann cell PMP22 intronic element firefly luciferase assay (AID 624032); note: series mostly up to about 58 µM; nearly all actives have a fitted effect of over 30% in size
# Method in brief: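 Rat S16 Schwann cells stably carrying a PMP22 intronic element-driven Fluc reporter were seeded overnight, then exposed to compounds for 24 h at 37 °C. Luminescence was normalized to PTC124 (positive control) and DMSO (0% activity).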
# [13] = qHTS assay for small molecule antagonists of peroxisome proliferator-activated receptor delta signaling (AID 588535; active = well fitted inhibition curve with a large enough effect in the signal ratio, with a control signal flat, not every such curve was filed as active; the % refers to the signal ratio;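 for max response: cells co-treated with a PPAR-delta agonist as stimulator during compound exposure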); settings: HEK293T PPARd-UAS-bla, beta-lactamase FRET ratio, 18 h; 460 nm channel
# Method in brief: (§2)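 Inhibition of PPAR-delta response element-driven beta-lactamase expression is measured in HEK293T cells exposed to a compound titration series for 18 hrs at 37 C. Half-maximal inhibition comes from Hill equation fitting.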
# [14] = target: Peroxisome proliferator-activated receptor delta (Homo sapiens) (UniProt Q03181); assay: as above
# Method in brief: as §2
# [15] = target: Peroxisome proliferator-activated receptor gamma (Homo sapiens) (UniProt P37231); assay: qHTS assay for small molecule agonists of peroxisome proliferator-activated receptor gamma signaling (AID 588536; active = well fitted curve in the direction sought with a large enough effect in the signal ratio, with a control signal flat, not every such curve was filed as active; the % refers to the signal ratio)
# Method in brief: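 This is an agonist-mode beta-lactamase reporter assay in HEK293 PPAR-gamma-UAS-bla cells with 1% charcoal/dextran FBS. Compound titrations ran 16 h at 37 C before CCF4 detection. EC50 and efficacy are Hill fits scaled to 2 uM rosiglitazone (100%) and DMSO basal.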
# [16] = target: Peroxisome proliferator-activated receptor gamma (Homo sapiens) (UniProt P37231); assay: qHTS assay for small molecule antagonists of peroxisome proliferator-activated receptor gamma signaling (AID 588537; active = well fitted inhibition curve with a large enough effect in the signal ratio, with a control signal flat, not every such curve was filed as active; the % refers to the signal ratio;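 note: reporter cells co-stimulated with 50 nM rosiglitazone agonist during compound treatment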)
# Method in brief: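 Compounds are tested as concentration series for inhibition of rosiglitazone-driven (50 nM) reporter expression in GeneBLAzer PPAR-gamma-UAS-bla HEK293 cells. After 16 h at 37 C, CCF4 substrate is added for 2 h at room temperature and blue/green fluorescence is measured.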
# [17] = target: Thyroid hormone receptor beta (Homo sapiens) (UniProt P10828); assay: qHTS assay for small molecule antagonists of thyroid hormone receptor beta signaling (AID 588547; active = well fitted inhibition curve with a large enough effect in the signal ratio, with a control signal flat, not every such curve was filed as active; the % refers to the signal ratio;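 note: cells stimulated with 0.4 nM T3 agonist during compound exposure; series mostly up to about 77 µM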); settings: TR-UAS-bla HEK293, beta-lactamase ratio, antagonist mode, 18 h
# Method in brief: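 TR-UAS-bla GripTite HEK293 cells in 2% charcoal/dextran FBS medium were preincubated 4 h at 37 C, given compound (0.59 nM to 92 uM) plus 0.4 nM T3 (final) for 18 h, then CCF4 for 2 h at RT; Hill fit gave IC50.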
# [18] = target: Bile acid receptor (Homo sapiens) (UniProt Q96RI1); assay: qHTS assay for small molecule antagonists of farnesoid X receptor signaling (AID 588526; calls by dose curve)
# Method in brief: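 Concentration-response titrations were fitted to the Hill equation for half-maximal inhibition and maximal response, with data normalised to 50 uM chenodeoxycholic acid and DMSO control wells. Cells: FXR-UAS-bla HEK293T, dialyzed FBS.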
# [19] = target: Vitamin D3 receptor (Homo sapiens) (UniProt P11473); assay: qHTS assay for small molecule antagonists of vitamin D receptor signaling (AID 588541; calls by dose curve;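 note: receptor activated by calcitriol during compound treatment; series mostly up to about 77 µM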)
# Method in brief: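 VDR-UAS-bla HEK293T cells (2000/well, 2% charcoal-stripped FBS) were treated with titrated compounds plus 1-alpha,25-dihydroxyvitamin D3 (50 nM or 3 nM final) for 16 h at 37 C. CCF4 beta-lactamase fluorescence was read; Hill fits gave IC50.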
# [20] = target: Androgen receptor (Homo sapiens) (UniProt P10275); assay: qHTS assay for small molecule antagonists of androgen receptor signaling (AID 588516; active = well fitted curve in the direction sought with a large enough effect in the signal ratio, with a control signal flat, not every such curve was filed as active; the % refers to the signal ratio)
# Method in brief: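 HEK293 AR-UAS-bla cells, 10% dialyzed FBS medium; cpd titration + R1881 10 nM final, 16 h 37 C; CCF4 2 h RT; FRET ratio; IC50/efficacy via Hill fit.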
# Sequence of Retinoic acid receptor RXR-alpha (Homo sapiens) (P19793 whole entry, looked up): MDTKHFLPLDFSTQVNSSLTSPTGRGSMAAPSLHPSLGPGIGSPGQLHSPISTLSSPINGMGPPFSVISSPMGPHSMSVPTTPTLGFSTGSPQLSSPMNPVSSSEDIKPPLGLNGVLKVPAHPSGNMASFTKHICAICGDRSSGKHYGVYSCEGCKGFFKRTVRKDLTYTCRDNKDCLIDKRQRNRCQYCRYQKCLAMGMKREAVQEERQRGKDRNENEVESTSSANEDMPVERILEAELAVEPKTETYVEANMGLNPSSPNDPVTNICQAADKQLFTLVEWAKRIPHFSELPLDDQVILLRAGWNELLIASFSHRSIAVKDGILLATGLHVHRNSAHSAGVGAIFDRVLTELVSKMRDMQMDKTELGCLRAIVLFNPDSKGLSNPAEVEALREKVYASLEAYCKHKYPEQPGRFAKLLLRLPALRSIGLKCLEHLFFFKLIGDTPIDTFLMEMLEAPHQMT
# Sequence of Luciferin 4-monooxygenase (Photinus pyralis) (P08659 whole entry, looked up): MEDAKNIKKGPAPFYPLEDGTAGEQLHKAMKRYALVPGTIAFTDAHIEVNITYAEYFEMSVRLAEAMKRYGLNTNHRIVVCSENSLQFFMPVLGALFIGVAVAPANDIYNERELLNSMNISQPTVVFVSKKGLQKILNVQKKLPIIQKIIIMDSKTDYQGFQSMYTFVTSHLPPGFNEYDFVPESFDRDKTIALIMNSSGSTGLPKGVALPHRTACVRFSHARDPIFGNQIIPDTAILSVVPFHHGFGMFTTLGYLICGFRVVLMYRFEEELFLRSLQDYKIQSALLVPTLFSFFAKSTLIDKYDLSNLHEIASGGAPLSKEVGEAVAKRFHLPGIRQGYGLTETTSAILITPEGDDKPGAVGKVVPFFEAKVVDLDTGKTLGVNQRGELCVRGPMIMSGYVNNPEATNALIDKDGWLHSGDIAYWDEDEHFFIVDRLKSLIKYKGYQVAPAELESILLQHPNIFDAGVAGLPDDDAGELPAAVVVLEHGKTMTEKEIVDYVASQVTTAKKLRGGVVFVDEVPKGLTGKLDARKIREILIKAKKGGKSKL
# Sequence of Vitamin D3 receptor (Homo sapiens) (P11473 whole entry, looked up): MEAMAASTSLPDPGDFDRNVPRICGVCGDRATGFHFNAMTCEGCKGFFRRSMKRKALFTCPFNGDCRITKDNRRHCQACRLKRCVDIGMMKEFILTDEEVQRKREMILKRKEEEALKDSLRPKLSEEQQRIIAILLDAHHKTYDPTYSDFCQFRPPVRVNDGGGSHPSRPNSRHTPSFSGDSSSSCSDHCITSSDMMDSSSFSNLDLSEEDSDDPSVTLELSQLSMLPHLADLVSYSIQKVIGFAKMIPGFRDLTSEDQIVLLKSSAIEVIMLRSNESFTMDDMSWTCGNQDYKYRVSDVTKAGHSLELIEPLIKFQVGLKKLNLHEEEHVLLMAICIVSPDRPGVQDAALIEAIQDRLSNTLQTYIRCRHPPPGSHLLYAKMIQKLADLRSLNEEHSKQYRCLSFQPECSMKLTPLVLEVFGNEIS
# Sequence of Thyroid hormone receptor beta (Homo sapiens) (P10828 whole entry, looked up): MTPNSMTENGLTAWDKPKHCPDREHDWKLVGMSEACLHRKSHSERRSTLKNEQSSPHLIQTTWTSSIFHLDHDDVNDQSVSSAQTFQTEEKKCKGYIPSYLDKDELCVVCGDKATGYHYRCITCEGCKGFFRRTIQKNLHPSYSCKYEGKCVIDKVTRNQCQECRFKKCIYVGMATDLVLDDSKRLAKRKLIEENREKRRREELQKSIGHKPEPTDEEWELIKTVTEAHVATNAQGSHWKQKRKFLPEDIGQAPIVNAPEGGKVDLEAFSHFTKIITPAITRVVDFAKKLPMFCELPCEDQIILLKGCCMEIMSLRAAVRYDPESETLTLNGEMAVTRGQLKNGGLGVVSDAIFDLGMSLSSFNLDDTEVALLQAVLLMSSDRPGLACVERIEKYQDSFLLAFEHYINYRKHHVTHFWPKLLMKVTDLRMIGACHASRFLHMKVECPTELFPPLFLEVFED
# Sequence of Voltage-gated inwardly rectifying potassium channel KCNH2 (Homo sapiens) (Q12809 whole entry, looked up): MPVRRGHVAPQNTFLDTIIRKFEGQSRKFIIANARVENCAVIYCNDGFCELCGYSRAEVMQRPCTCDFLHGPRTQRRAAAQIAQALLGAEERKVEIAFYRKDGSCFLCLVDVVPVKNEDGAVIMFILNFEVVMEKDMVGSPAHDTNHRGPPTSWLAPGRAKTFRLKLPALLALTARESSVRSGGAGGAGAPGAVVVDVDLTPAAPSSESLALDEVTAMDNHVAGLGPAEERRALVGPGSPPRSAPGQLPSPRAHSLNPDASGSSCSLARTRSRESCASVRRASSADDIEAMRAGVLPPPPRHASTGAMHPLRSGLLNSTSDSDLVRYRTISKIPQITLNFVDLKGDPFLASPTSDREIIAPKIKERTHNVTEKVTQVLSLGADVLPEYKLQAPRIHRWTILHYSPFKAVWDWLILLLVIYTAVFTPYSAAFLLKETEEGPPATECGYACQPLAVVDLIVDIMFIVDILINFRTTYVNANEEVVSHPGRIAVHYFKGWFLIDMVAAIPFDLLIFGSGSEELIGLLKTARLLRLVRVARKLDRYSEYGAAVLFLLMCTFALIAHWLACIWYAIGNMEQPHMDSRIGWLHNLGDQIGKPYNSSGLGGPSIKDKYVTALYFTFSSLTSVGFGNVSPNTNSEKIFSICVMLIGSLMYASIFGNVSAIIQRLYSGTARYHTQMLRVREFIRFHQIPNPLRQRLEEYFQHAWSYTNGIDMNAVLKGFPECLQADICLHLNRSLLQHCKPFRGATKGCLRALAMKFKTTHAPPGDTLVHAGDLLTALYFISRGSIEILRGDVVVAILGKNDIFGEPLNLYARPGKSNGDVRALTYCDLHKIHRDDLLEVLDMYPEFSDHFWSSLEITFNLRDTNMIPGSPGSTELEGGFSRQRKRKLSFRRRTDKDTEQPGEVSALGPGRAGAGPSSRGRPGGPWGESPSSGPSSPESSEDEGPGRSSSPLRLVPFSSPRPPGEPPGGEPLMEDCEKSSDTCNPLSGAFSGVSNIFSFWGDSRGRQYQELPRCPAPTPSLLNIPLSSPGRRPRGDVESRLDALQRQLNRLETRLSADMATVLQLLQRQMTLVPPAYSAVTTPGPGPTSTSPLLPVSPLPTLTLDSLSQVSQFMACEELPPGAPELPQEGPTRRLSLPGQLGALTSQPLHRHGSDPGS
# Sequence of Glucocorticoid receptor (Homo sapiens) (P04150 whole entry, looked up): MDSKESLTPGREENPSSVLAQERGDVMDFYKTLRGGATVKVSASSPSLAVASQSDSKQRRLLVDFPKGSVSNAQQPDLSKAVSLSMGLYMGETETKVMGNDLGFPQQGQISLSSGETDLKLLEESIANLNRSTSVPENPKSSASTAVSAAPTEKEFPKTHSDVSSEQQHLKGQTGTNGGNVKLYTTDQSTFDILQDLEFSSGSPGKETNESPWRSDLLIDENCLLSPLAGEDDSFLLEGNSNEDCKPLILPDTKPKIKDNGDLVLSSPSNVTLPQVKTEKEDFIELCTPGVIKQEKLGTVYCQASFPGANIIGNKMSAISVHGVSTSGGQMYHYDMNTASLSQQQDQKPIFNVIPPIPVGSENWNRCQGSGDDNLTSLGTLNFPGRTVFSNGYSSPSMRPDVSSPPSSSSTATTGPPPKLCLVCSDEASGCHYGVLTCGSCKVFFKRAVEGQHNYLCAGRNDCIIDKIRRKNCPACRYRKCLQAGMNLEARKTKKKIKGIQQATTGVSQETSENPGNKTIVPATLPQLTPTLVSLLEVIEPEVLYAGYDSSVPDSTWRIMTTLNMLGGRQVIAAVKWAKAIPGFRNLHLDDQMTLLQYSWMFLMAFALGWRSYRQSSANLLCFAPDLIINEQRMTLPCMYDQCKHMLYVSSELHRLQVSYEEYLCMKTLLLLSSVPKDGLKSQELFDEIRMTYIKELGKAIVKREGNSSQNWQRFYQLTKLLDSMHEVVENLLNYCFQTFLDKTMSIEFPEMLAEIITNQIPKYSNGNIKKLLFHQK
# Sequence of Peroxisome proliferator-activated receptor gamma (Homo sapiens) (P37231 whole entry, looked up): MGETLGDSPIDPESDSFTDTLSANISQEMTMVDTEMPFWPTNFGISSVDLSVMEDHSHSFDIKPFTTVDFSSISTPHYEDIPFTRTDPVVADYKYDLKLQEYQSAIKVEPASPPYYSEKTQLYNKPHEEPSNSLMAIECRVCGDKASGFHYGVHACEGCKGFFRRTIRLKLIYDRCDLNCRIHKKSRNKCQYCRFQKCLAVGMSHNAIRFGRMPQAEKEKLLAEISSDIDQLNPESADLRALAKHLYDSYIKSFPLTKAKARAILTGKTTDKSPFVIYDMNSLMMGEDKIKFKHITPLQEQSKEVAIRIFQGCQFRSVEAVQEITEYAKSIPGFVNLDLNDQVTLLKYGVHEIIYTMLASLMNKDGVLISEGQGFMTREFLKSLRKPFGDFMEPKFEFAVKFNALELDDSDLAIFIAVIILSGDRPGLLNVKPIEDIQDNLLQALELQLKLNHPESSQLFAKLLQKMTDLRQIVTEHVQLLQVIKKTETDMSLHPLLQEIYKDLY
# Sequence of Peroxisome proliferator-activated receptor delta (Homo sapiens) (Q03181 whole entry, looked up): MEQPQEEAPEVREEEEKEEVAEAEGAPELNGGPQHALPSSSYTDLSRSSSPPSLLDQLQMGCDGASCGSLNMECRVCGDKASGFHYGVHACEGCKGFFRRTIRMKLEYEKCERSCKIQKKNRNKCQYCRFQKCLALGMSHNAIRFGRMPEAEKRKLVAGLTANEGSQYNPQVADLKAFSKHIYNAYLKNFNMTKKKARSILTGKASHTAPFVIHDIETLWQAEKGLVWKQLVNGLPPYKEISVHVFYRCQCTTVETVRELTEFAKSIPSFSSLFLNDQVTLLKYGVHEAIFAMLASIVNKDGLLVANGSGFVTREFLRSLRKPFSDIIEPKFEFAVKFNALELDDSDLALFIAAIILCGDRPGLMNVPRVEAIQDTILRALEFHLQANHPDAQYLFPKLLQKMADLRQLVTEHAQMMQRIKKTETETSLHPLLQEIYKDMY
smiles,measurement,setting,value
COC(=O)[C@H]1[C@H]2C[C@@H]3c4[nH]c5cc(OC)ccc5c4CCN3C[C@H]2C[C@@H](OC(=O)c2cc(OC)c(OC)c(OC)c2)[C@@H]1OC,activation,[1],4.47% (inactive)
same,Potency,[2],inactive
same,Potency,[3],inactive
same,Potency,[4],inactive
same,Potency,[5],inactive
same,Potency,[6],inactive
Cc1nc2c([nH]1)c(=O)n(C)c(=O)n2Cc1ccco1,Potency,[7],inactive
same,Potency,[4],inactive
same,Potency,[5],inactive
CC(=O)[C@@]1(O)CC[C@H]2[C@@H]3CCC4=CC(=O)CC[C@]4(C)[C@H]3CC[C@@]21C,activation,[1],1.8% (inactive)
same,max response,[8],13.3%
same,outcome,[9],inactive
same,max response,[10],9.81%
same,max response,[11],-1.98% (inactive)
same,Potency,[4],inactive
same,Potency,[5],inactive
same,Potency,[12],inactive
same,Potency,[6],inactive
NC(=O)N1c2ccccc2C=Cc2ccccc21,max response,[13],34.8%
same,outcome,[14],inactive
same,outcome,[15],inactive
same,outcome,[16],inactive
same,max response,[8],-3.76% and -20.7%
same,outcome,[9],inactive
same,Potency,[3],inactive
same,max response,[10],-1.27% and -13.7%
same,max response,[11],2.96% (inactive) and -0.41% (inactive)
same,activity change % (negative = inhibition),[17],8.17% (inactive)
same,Potency,[7],inactive
same,Potency,[4],inactive
same,Potency,[5],inactive
same,Potency,[12],inactive
COc1ccc2c(c1OC)C(=O)O[C@@H]2[C@H]1c2c(cc3c(c2OC)OCO3)CCN1C,Potency,[7],inactive
COCCc1ccc(OCC(O)CNC(C)C)cc1 (stereo unspecified),Potency,[7],inactive
same,Potency,[4],inactive
Cc1scc2c1N(C(=O)CN1CCN(C)CC1)c1ccccc1NC2=O,Potency,[7],inactive
same,Potency,[4],inactive
same,Potency,[5],inactive
CN(C)CCCN1c2ccccc2Sc2ccccc21,Potency,[7],3.98 µM (active) and 10 µM (active)
same,Potency,[4],inactive
N[C@@H](COP(=O)(O)O)C(=O)O,Potency,[7],inactive
CCCCNC(=O)NS(=O)(=O)c1ccc(C)cc1,outcome,[18],inactive
same,activation,[1],-10.2% (inactive)
same,Potency,[2],inactive
same,max response,[13],-29.2% and 9.07%
same,outcome,[14],inactive
same,outcome,[15],inactive
same,outcome,[16],inactive
same,outcome,[19],inactive
same,max response,[8],-17.3%
same,outcome,[9],inactive
same,Potency,[3],inactive
same,max response,[10],-0.0633%
same,max response,[11],-16.3% (inactive)
same,activity change % (negative = inhibition),[17],-17.2% (inactive) and -10.1% (inactive)
same,Potency,[7],inactive
same,Potency,[4],inactive
same,Potency,[5],inactive
same,Potency,[12],inactive
same,Potency,[6],inactive
O=C(O)CCCCCCCC(=O)O,outcome,[15],inactive
same,outcome,[16],inactive
same,outcome,[19],inactive
same,max response,[8],-21.3%
same,outcome,[9],inactive
same,Potency,[3],inactive
same,max response,[10],-5.98%
same,max response,[11],0.796% (inactive)
same,activity change % (negative = inhibition),[17],-5.44% (inactive)
same,Potency,[7],inactive
same,Potency,[4],inactive
same,Potency,[5],inactive
same,Potency,[12],inactive
same,Potency,[6],inactive
CCCCOCCOCCOCc1cc2c(cc1CCC)OCO2,outcome,[20],inactive
same,outcome,[18],inactive
same,max response,[13],7.63%
same,outcome,[14],inactive
same,outcome,[15],inactive
same,outcome,[16],inactive
same,max response,[8],14.8% and -2.85%
same,outcome,[9],inactive
same,Potency,[3],inactive
same,max response,[10],-2.81% and -3.67%
same,max response,[11],-27.1% (inactive) and 3.9% (inactive)
same,activity change % (negative = inhibition),[17],4.23% (inactive) and -22.6% (inactive)
same,Potency,[7],inactive
same,Potency,[4],inactive
same,Potency,[5],inactive
same,Potency,[12],inactive
same,Potency,[6],inactive
